Test results taken from the antibiotic and cytotoxicity screens of Wong et al. (2023).
Among all 39,000 compounds or so, about 500 (1.3%) were called active. The list comes from a sample in which actives are over-represented; it also holds similar structures and randomly drawn compounds.

system: S. aureus RN4220; assay: growth inhibition call (relative growth <= 0.2); settings: 50 µM

Structure (SMILES)	growth inhibition call
C[C@@H]1CCCCO[C@@H](CN(C)C(=O)Nc2ccc(C(F)(F)F)cc2)[C@H](C)CN([C@@H](C)CO)C(=O)c2cc(NS(=O)(=O)c3cn(C)cn3)ccc2O1	active
Cc1nnc(NCCc2ccccc2)n(N)c1=O	inactive
C[C@H](CO)N1C[C@H](C)[C@H](CN(C)C(=O)Nc2ccc(C(F)(F)F)cc2)Oc2c(NC(=O)Nc3ccc4c(c3)OCO4)cccc2C1=O	inactive
CCCC#Cc1cnc2c(c1)C(=O)N([C@@H](C)CO)C[C@H](C)[C@@H](CN(C)S(=O)(=O)c1cn(C)cn1)O2	inactive
C[C@@H]1CN([C@@H](C)CO)C(=O)Cc2cc(NC(=O)CCCN(C)C)ccc2O[C@H]1CN(C)S(C)(=O)=O	inactive
COc1ccc(NC(=O)N(C)C[C@H]2Oc3ccc(NS(=O)(=O)c4c(C)noc4C)cc3CC(=O)N([C@@H](C)CO)C[C@@H]2C)cc1	inactive
Cc1noc(C)c1S(=O)(=O)N(C)C[C@@H]1OCCCC[C@@H](C)Oc2ccc(NS(=O)(=O)c3cn(C)cn3)cc2C(=O)N([C@@H](C)CO)C[C@H]1C	inactive
C[C@H]1CN([C@@H](C)CO)C(=O)CCCn2cc(nn2)CO[C@H]1CN(C)C(=O)Nc1ccc(C(F)(F)F)cc1	inactive
C[C@@H]1CCCCO[C@H](CN(C)C(=O)Nc2cccc3ccccc23)[C@H](C)CN([C@@H](C)CO)C(=O)c2cc(NS(=O)(=O)c3ccc(Cl)cc3)ccc2O1	inactive
Cc1cc(OC(=O)c2c(C)cc(O)cc2O)cc(O)c1C(=O)O	inactive
COc1ccc(C#Cc2ccc3c(c2)[C@]2(C(=O)N3)[C@H](C(=O)O)[C@H]3C(=O)O[C@H](c4ccccc4)[C@H](c4ccccc4)N3[C@@H]2c2ccc(O)cc2)cc1	inactive
Cc1nnc(SCC2=C(C(=O)O)N3C(=O)[C@@H](NC(=O)Cn4cnnn4)[C@H]3SC2)s1	active
C[C@@H]1CN([C@H](C)CO)S(=O)(=O)c2ccc(C#Cc3ccccc3)cc2O[C@@H]1CN(C)C(=O)CN(C)C	active
CN1C(=O)c2cc(NC(=O)C3CCC3)ccc2OC[C@H]2O[C@H](CC(=O)NCCc3ccncc3)CC[C@H]21	inactive
CCCNC(=O)N(C)C[C@H]1Oc2cc(-c3ccccc3F)ccc2S(=O)(=O)N([C@@H](C)CO)C[C@H]1C	inactive
CCc1oc2ccccc2c1C(=O)c1cc(Br)c(O)c(Br)c1	active
Cc1ccc2nc([C@H](N)C(C)C)[nH]c2c1	inactive
CC1(C)S[C@H]2[C@@H](NC(=O)[C@@H](N)c3ccccc3)C(=O)N2[C@@H]1C(=O)O	inactive
O=C(C[C@H]1CC[C@@H]2[C@H](COC[C@H](O)CN2C(=O)Nc2cccc(Cl)c2)O1)NCc1ccccc1F	inactive
NCc1ccccc1CC(=O)NC1C(=O)N2C(C(=O)O)=C(CSc3nnnn3CC(=O)O)CSC12 (stereo unspecified)	active
Nc1ccc(/C=C/C(=O)NCc2cc3cc(-c4ccc(C(=O)N5CCC(F)(F)CC5)cc4)cc(-c4ccc(F)cc4)c3o2)cn1	inactive
C[C@H](CO)N1C[C@H](C)[C@H](CN(C)C(=O)Nc2ccc3c(c2)OCO3)Oc2ncc(C#CC(C)(C)O)cc2C1=O	inactive

Structure (SMILES)	growth inhibition call
O=C(N/N=C/c1ccc(CO)o1)c1ccccn1	inactive
COc1cc(-c2cc(=O)c3c(=O)cc(-c4ccc(O)c(OC)c4)n(CCc4ccccc4)c3s2)ccc1O	inactive
C[C@@H]1CCCCO[C@@H](CN(C)Cc2ccc(C(=O)Nc3ccccc3N)cc2)[C@@H](C)CN([C@H](C)CO)C(=O)c2cc(NS(=O)(=O)c3ccc(F)cc3)ccc2O1	inactive
Cn1cnc(S(=O)(=O)N[C@H]2C=C[C@@H](CC(=O)NCC3CC3)O[C@H]2CO)c1	inactive
CS(=O)(=O)N1C[C@@H]2OCC[C@@H]2[C@H](C(=O)NCc2cccnc2)C1	inactive
CC(C)(C)Cc1ccc(OCCCC(=O)O)c(CC(C)(C)C)c1	active
CC(C)C1=CC2=CCC3C(C)(C(=O)O)CCCC3(C)C2CC1 (stereo unspecified)	active
CC(=O)OC1(C(C)=O)CCC2C3C=C(C)C4=CC(=O)CCC4(C)C3CCC21C (stereo unspecified)	inactive
CC1=C(C(=O)O)N2C(=O)C(NC(=O)C(N)C3=CCC=CC3)C2SC1 (stereo unspecified)	inactive
C[C@@H]1CCCCO[C@@H](CN(C)C(=O)Nc2ccc(C(F)(F)F)cc2)[C@H](C)CN([C@H](C)CO)C(=O)c2cc(N(C)C)ccc2O1	inactive
Cc1onc(-c2ccccc2)c1CN	inactive
CCC1OC(=O)C(C)C(OC2CC(C)(OC)C(O)C(C)O2)C(C)C(OC2OC(C)CC(N(C)C)C2O)C(C)(O)CC(C)C(=NOCOCCOC)C(C)C(O)C1(C)O (stereo unspecified)	active
C[C@@H]1CN([C@@H](C)CO)C(=O)c2cc(NC(=O)Nc3ccc4c(c3)OCO4)ccc2O[C@@H](C)CCCCO[C@@H]1CN(C)C(=O)C1CCCCC1	inactive
Cc1oc(=O)oc1CN1CCN(c2cc3c(cc2F)c(=O)c(C(=O)O)c2n3C(C)S2)CC1 (stereo unspecified)	active
Cc1ccc(S(=O)(=O)Nc2cccc3c2O[C@@H](CN(C)CC2CC2)[C@@H](C)CN([C@H](C)CO)C3=O)cc1	inactive
O=C(O)c1ccnc(N2CC(O)(c3ccc(OCc4c(-c5c(Cl)cccc5Cl)noc4C4CC4)cc3Cl)C2)c1	inactive
COc1ccc([C@@H](NC(=O)C2CCN(CCOc3ccc(Cl)cc3Cl)CC2)c2ccco2)cc1	inactive
O=C(C[C@H]1CC[C@H]2[C@@H](COC[C@@H](O)CN2C(=O)Nc2ccc(C(F)(F)F)cc2)O1)NCCc1ccncc1	active
CN1C(=O)c2cc(NS(=O)(=O)c3ccc(F)cc3)ccc2OC[C@H]2O[C@H](CC(=O)NCC(F)(F)F)CC[C@H]21	inactive
c1ccc2c(-c3ccncc3)c[nH]c2c1	inactive
CCCCc1ccc(CC(=O)O)cc1	inactive
S=c1ccss1	active

Structure (SMILES)	growth inhibition call
N=C(N)c1ccc(C(N)=O)cc1	inactive
O=C(O)[C@H](O)c1ccccc1	inactive
C[C@H](CO)N1C[C@H](C)[C@@H](CN(C)CC2CC2)Oc2ccc(NS(=O)(=O)c3cccs3)cc2C1=O	inactive
C[C@@H]1CN([C@H](C)CO)C(=O)c2cccc(NS(C)(=O)=O)c2O[C@H]1CN(C)C(=O)Nc1ccccc1	inactive
C[C@@H]1CN([C@H](C)CO)C(=O)Cc2cc(NC(=O)Cn3cnnn3)ccc2O[C@@H]1CN(C)S(=O)(=O)c1ccccc1	inactive
C[C@@H]1CN([C@H](C)CO)C(=O)c2cc(NC(=O)Nc3cccc4ccccc34)ccc2O[C@@H]1CN(C)Cc1ccccc1	inactive
C[C@@H]1CN([C@@H](C)CO)C(=O)c2cc(NC(=O)c3ccncc3)ccc2O[C@H]1CN(C)Cc1ccc(C(=O)O)cc1	inactive
CC(C)NC(=O)N(C)C[C@@H]1Oc2ccc(NC(=O)Nc3ccc4c(c3)OCO4)cc2CC(=O)N([C@@H](C)CO)C[C@H]1C	inactive
C/C=C(/C)C(=O)O[C@H]1[C@@H](OC(C)=O)[C@@]2(CO)[C@@H](O)C[C@@]3(C)C(=CC[C@H]4[C@@]5(C)CC[C@@H](O[C@H]6O[C@H](C(=O)O)[C@@H](O[C@H]7O[C@@H](CO)[C@@H](O)[C@@H](O)[C@@H]7O)[C@@H](O)[C@@H]6O[C@H]6O[C@@H](CO)[C@@H](O)[C@@H](O)[C@@H]6O)[C@@](C)(CO)[C@@H]5CC[C@]43C)[C@@H]2CC1(C)C	inactive
CC[C@H]1OC(=O)[C@H](C)[C@@H](O[C@H]2C[C@@](C)(OC)[C@@H](O)[C@H](C)O2)[C@H](C)[C@@H](O[C@@H]2O[C@H](C)C[C@H](N(C)C)[C@H]2O)[C@](C)(O)C[C@@H](C)C(=O)[C@H](C)[C@@H](O)[C@]1(C)O	active
C[C@H](CO)N1C[C@H](C)[C@@H](CN(C)Cc2ccccc2)OCCCC[C@H](C)Oc2ccc(NC(=O)C3CCCCC3)cc2C1=O	inactive
CCCNC(=O)c1cc2c(c(-c3cccc(-c4ccc(F)cc4)c3)n1)[C@H](CCO)N([S@@](=O)C(C)(C)C)C2	inactive
C[C@@H]1CN([C@H](C)CO)C(=O)c2cccc(NC(=O)c3ccc(-c4nccs4)cc3)c2O[C@@H]1CN(C)C(=O)Nc1ccc2c(c1)OCO2	inactive
COC(=O)/C=C/c1cn([C@H]2OC[C@@H](CO)[C@@H]2O)c(=O)[nH]c1=O	inactive
C(=N\C1CCCCCCCCCCC1)/c1ccco1	inactive
COCCOC(=O)N1C(=O)[C@@]2(c3cc(C#Cc4ccc(OC)cc4)ccc31)[C@H](C(=O)N1CCc3cc(OC)c(OC)cc3C1)[C@H]1C(=O)O[C@H](c3ccccc3)[C@H](c3ccccc3)N1[C@@H]2c1ccc(O)cc1	inactive
COc1ccc2c3c([nH]c2c1)[C@@H](CO)N(C[C@]13CN(C1)S(=O)(=O)c1cccs1)C(=O)c1ccccc1	inactive
Cc1noc(C)c1S(=O)(=O)Nc1ccc2c(c1)CC(=O)N([C@H](C)CO)C[C@@H](C)[C@@H](CN(C)Cc1ccncc1)O2	inactive
CO[C@@H](CN(C)S(=O)(=O)c1cn(C)cn1)[C@@H](C)CN(C(=O)Nc1ccc(C(F)(F)F)cc1)[C@@H](C)CO	active
Cc1noc(C)c1NC(=O)N[C@@H]1CC[C@H](CC(=O)N2CCN(C)CC2)O[C@H]1CO	inactive
COCCC(=O)N1CCC2(CC1)COC2	inactive
C[C@@H]1CCCCO[C@@H](CN(C)Cc2ccc(C(=O)Nc3ccccc3N)cc2)[C@@H](C)CN([C@H](C)CO)C(=O)c2cc(NC(=O)c3ccccc3)ccc2O1	inactive
